In all, about 340,000 compounds went through this assay and about 6,400 (1.9%) were called active. A call without a number means that no potency is given here. About 4% were inconclusive and are not listed. Calls come from the whole dose curve; as a rule, active = well fitted falling curve with a large enough effect; inconclusive = small, poorly fitted or top-dose-only effect; inactive = no such curve, though single readings can be large or run the other way. The sample as a whole holds a higher share of actives than the screen did.
Potency is the fitted concentration of half-maximal effect.

This experiment deals with ATP-dependent Clp protease proteolytic subunit (Bacillus subtilis (strain 168)) (UniProt P80244). As to the kind of experiment: qHTS Assay for Activators of ClpP. Note: the source files actives as falling curves though it sought activators and does not explain the sign; nearly all actives have a fitted effect of over 65% in size. Conditions: purified B. subtilis ClpP, FRET peptide cleavage, 20 min; series mostly up to 57.5 µM. In a few lines: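 FRET quenching reversal measured ClpP activation: 10 microg/mL B. subtilis ClpP at pH 8 with the FRET-FV decapeptide, read at 430 nm after 320 nm excitation. The 20-min minus 0-min signal was scaled between DMSO/no-enzyme wells and ADEP (5.8 microM final).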
Sequence of ATP-dependent Clp protease proteolytic subunit (Bacillus subtilis (strain 168)) (P80244 whole entry, looked up): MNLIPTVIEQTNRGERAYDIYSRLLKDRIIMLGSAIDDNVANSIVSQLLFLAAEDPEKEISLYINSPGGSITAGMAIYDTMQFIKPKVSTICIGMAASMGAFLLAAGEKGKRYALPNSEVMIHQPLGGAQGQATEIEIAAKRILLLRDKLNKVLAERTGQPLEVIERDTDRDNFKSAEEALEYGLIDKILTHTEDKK
On the technique in general: qHTS replaces the single test concentration by a dilution series.
With `COC(=O)C[C@@H]1C=C[C@@H](NC(=O)c2cccnc2)[C@@H](CO)O1`, the Potency result is “inactive”.
In the case of `CCN(CC)c1ncnc2c1ncn2[C@H]1CN(Cc2cccs2)C[C@@H](CO)O1`, the Potency entry is “inactive”.
With `CN(C(=O)CSc1nncc2ccccc12)C1CCCCC1` the entry was “inactive”; with `COC(=O)c1[nH]c2ccccc2c1NC(=O)CN1CCCc2ccccc21`, “inactive”; with `COc1ccccc1NC(=S)N1CCC(NC(=O)C23CC4CC(CC(C4)C2)C3)CC1`, “inactive”.
To `FC(F)(F)c1cc(-c2ccco2)nc(NCc2ccc(Cl)cc2)n1` belongs 28.2 µM (active).
For `CCCCn1nnnc1C1(C)CCC(=O)N1Cc1ccc(OC)c(OC)c1` (centres undefined), the Potency entry was “inactive”.
To `Cc1c(C(=O)OCC(=O)N(CCC#N)c2ccccc2)oc2c1ccc1ccccc12` belongs 25.1 µM (active); to `CCc1cc(C(N)=O)c(NC(=O)c2ccc(OC)cc2)s1`, “inactive”; to `CCc1nc2ccc(C(=O)N3CCN(c4cccc(Cl)c4)CC3)cc2nc1CC`, “inactive”.
Regarding `CCOC(=O)C1CCCN(C(=O)c2cccc3ccccc23)CC1` (centres undefined), the Potency entry is “inactive”.
With `CN1OC[C@@H]2CN(C(=O)c3cccnc3)[C@H](c3ccc(N4CCCCC4)cc3)C[C@@H]21` the entry was “inactive”.
As to `CCOc1ccc(NC(=O)c2c(NC(=O)Cc3ccccc3)sc3c2CCCCC3)cc1`, the Potency result was “inactive”.
With `Cc1nn(-c2ccccn2)c2c1C(c1ccncc1)C1=C(CC(C)(C)CC1=O)N2` (centres undefined) the figure was 31.6 µM (active).
With `CC(C)(C)c1cc(C(=O)NCc2cccnc2)ccn1` the entry was “inactive”; with `CCc1nc2c(OCc3cccc(OC)c3)cccn2c1N(C)C(=O)C(C)C`, “inactive”; with `O=C(O)c1cnn2c(C(F)(F)F)cc(-c3ccccc3)nc12`, 0.631 µM (active).
With `CCOC(=O)N1CCN(C(c2ccnc3ccccc23)c2nnnn2-c2c(C)cccc2C)CC1` (centres undefined) the entry was “inactive”.
Regarding `CCCNc1ncnc2c1c(-c1ccccc1)cn2-c1ccc(OCC)cc1`, the Potency was 25.1 µM (active).
With `CCc1nc2c(OCc3ccccc3)cccn2c1N(C)C(=O)c1ccco1` the entry was “inactive”; with `CC(C)(C)OC(=O)N(Cc1ccco1)S(=O)(=O)c1ccccc1Br`, “inactive”; with `O=C(CSc1nc(Nc2ccc(F)c(F)c2)c2ccccc2n1)c1ccc(Cl)cc1`, “inactive”.
To `OC[C@H]1O[C@@H](c2nc(-c3nc(-c4ccc(F)cc4)no3)cs2)[C@H](O)[C@@H](O)[C@H]1O` belongs “inactive”; to `CCCCCc1c(-c2ccc(OC)c(OC)c2)ncn1CCc1ccccc1OC`, “inactive”; to `Cc1cc[n+](C2CCCCC2)cc1`, “inactive”.
On to `O=C(Nc1cccc(S(=O)(=O)N2CCOCC2)c1)C12CC3CC(CC(C3)C1)C2`, for which the Potency is 31.6 µM (active).
For the compound `O=C(Cn1nc(Cc2cccnc2)c2ccccc2c1=O)N1CCN(c2ccccc2F)CC1`, the Potency result is “inactive”.
On to `CCOC(=O)c1c(N)nn(C(=O)c2ccccc2)c1-c1ccccc1`, for which the Potency entry is “inactive”.
With `CC1(C(=O)NS(=O)(=O)c2cccc(OC(F)F)c2)CCN1C(=O)C1CC1` (centres undefined) the entry was “inactive”; with `CCOC(=O)c1[nH]c2ccc(C)cc2c1N=C(C)N(C)C`, “inactive”.
Regarding `COc1ccccc1CC(=O)Nc1ccc(F)cc1F`, the Potency entry was “inactive”.
With `CCOc1cc2[nH]c(=S)n(Cc3ccc(C(=O)NCCOC)cc3)c(=O)c2cc1OCC` the entry was “inactive”; with `CC1(C(=O)NCc2ccccc2)CSCC(=O)N1CCCn1ccnc1` (centres undefined), “inactive”.
To `COc1cccc(CN2CCC(C(=O)NC(c3ccc4c(c3)OCO4)c3ccccn3)CC2)c1` (centres undefined) belongs “inactive”.
With `O=c1[nH]cnc2c1c(-c1ccccc1)cn2-c1ccc(F)cc1` the entry was “inactive”.
In the case of `CC(=O)NCCNC(=O)c1cc(-c2cccc3ccccc23)nc2ccccc12`, the Potency result is “inactive”.
With `COc1cncc(-c2cnc3sc(NCCc4ccccn4)nn23)c1` the entry was “inactive”.
To `CCN1CCN(C(=O)Cn2nc(C)n3c(cc4c(OC)cccc43)c2=O)CC1` belongs “inactive”.
To `CCOC(=O)[C@H]1Nc2ccc(Cl)cc2[C@@H]2[C@H]1C1CC(c3ccccc31)N2C(=O)OCc1ccccc1` (some centres undefined) belongs “inactive”.
Take `COc1ccc(NC(=O)C2Cc3c(-c4ccc(Cl)cc4)ccnc3O2)cc1` (centres undefined): the Potency result is “inactive”.
To `O=C(NNc1ncnc2c1cnn2-c1ccccc1)c1ccco1` belongs “inactive”.
With `Clc1ccc(-c2cccc3nccn23)cc1` the entry was “inactive”; with `COc1ccc(C(=O)NNS(=O)(=O)c2ccc(C)cc2)cc1`, “inactive”; with `COc1ccc(NC(=O)CCCC2CCCCC2)c(OC)c1`, “inactive”.
In the case of `CC(O)(c1cccc(F)c1)c1nc(-c2ccc3c(c2)OCO3)cs1` (centres undefined), the Potency result is “inactive”.
`Cc1ccc([C@H]2N[C@]3(CCCN(Cc4ccccc4)C3=O)[C@H]3C(=O)N(Cc4ccccc4)C(=O)[C@@H]23)cc1`: the Potency result was “inactive”.
To `CC(C)(C)OC(=O)N(Cc1ccccc1)Cc1ccc(OCc2cccc(NC(=O)c3ccccc3)c2)cc1` belongs “inactive”.
To `Cc1cc(N2CCN(S(=O)(=O)c3ccc(C)c(C)c3)CC2)c2ccccc2n1` belongs “inactive”.
To `COc1cc(OC)cc(-c2cc3nc(C4CCN(C(=O)OC(C)(C)C)CC4)cc(=O)n3[nH]2)c1` belongs 25.1 µM (active).
Consider `COc1cccc2c1cc1c(=O)n(CC(=O)N3CCN(c4ccccc4)CC3)nc(C)n12`, for which the Potency is 25.1 µM (active).
As to `O=C1O/C(=C\c2ccc(O)cc2)C(O)=C1c1ccc(O)cc1`, the Potency entry is “inactive”.
To `CC(=O)NC(c1cccc(F)c1)c1nc(-c2cccc(F)c2)cs1` (centres undefined) belongs “inactive”; to `Cc1ccc(C(=O)NCCSc2c(C)[nH]c3ccccc23)cc1C`, “inactive”.
In the case of `CCOc1ccc(C(=O)NC2CCN(S(=O)(=O)CC)CC2)cc1`, the Potency entry was “inactive”.
To `O=C1OC(c2ccc(Cl)cc2)=N/C1=C\c1cccnc1` belongs 3.16 µM (active); to `O=C(Nc1cccc2ccccc12)NC1CC1`, “inactive”.
With `COC(=O)c1c(C)cc(O)c(C)c1O`, the Potency result was “inactive”.
Take `CCCCC(=O)N(C)c1c(CC)nc2c(OCc3ccc(S(C)(=O)=O)cc3)cccn12`: the Potency result was “inactive”.
To `COc1cccc2c(O)cc(=O)n(C)c12` belongs 35.5 µM (active); to `COC(=O)c1ccc2nc(-c3ccc(F)cc3)c(Cc3ccc(C)cc3)n2c1`, “inactive”.
To `COc1cccc(CNc2nc(NCc3ccccc3OC)nc3ccsc23)c1` belongs “inactive”; to `CC1(C(=O)NS(=O)(=O)c2cccc(F)c2)CCN1C(=O)Cc1cc(F)ccc1F` (centres undefined), “inactive”.
On to `CCOC(=O)NN1C(=O)c2ccccc2NC1c1cccc(O)c1` (centres undefined), for which the Potency is 31.6 µM (active).
With `O=C(Cn1nc(C(F)(F)F)c2c1CCCC2)Nc1ccc(Cl)cc1` the entry was “inactive”.
With `Cc1occc1C(=O)Nc1nnc(-c2ccncc2)s1` the figure was 31.6 µM (active); with `CC1=C(C(=O)N(C(C)C)C(C)C)CC(CC(=O)NCC2CCCCC2)C(=O)N1Cc1ccccc1` (centres undefined), “inactive”.
For `Cc1ccc([C@@H]2CC(=O)[C@@H]3CN(S(=O)(=O)c4ccc(C)cc4)[C@H](c4ccccc4F)C[C@@H]3N2S(=O)(=O)c2ccc(Cl)cc2)cc1`, the Potency result was “inactive”.
For `COc1ccc(C=C2CCC3C(CCCC34OCCO4)C2=O)cc1` (centres undefined), the Potency result is “inactive”.
Turning to `CCCCCCC1(C)NC(c2ccc3c(c2)OCO3)=CC(c2ccccc2O)N1` (centres undefined), the Potency entry is “inactive”.
With `COC(=O)Cc1c(C)c2ccc(OCC(=O)NCc3ccc4c(c3)OCO4)cc2oc1=O` the figure was 31.6 µM (active); with `CCOC(=O)C1=CC[C@@H](c2ccncc2)N(S(=O)(=O)c2ccc(C)cc2)C1`, “inactive”; with `CCC(c1nc2ccccc2[nH]1)n1c(=O)c(-c2cccs2)nc2ccccc21` (centres undefined), “inactive”.
`COc1ccc(OCC(=O)Nc2nnc(-c3ccco3)s2)cc1`: the Potency entry was “inactive”.
Turning to `C[C@@H]1CN([C@@H](C)CO)C(=O)c2c(c3ccccc3n2C)-c2ccccc2CO[C@H]1CN(C)C(=O)C1CC1`, the Potency entry was “inactive”.
Regarding `Cc1ccc(C(=O)N/C(=C/C=C/c2ccccc2)C(=O)NCc2ccco2)cc1`, the Potency result is “inactive”.
With `COc1ccc(NC(=O)c2sc(=O)n(Cc3ccc(S(=O)(=O)N(C)C)cc3)c2C)cc1` the entry was “inactive”.
Consider `S=C(NCCc1ccccc1)NCc1ccccc1Cl`, for which the Potency result was “inactive”.
With `O=C(Cn1c(-c2cccs2)cc2ccccc21)NCCc1ccc(Cl)cc1` the figure was 20 µM (active).
To `COc1ccc(C2Nc3ccccc3C(=O)N2Cc2ccccc2)cc1Cn1nnc2ccccc21` (centres undefined) belongs 35.5 µM (active).
For `COc1cccc(-c2nnc(SCCOc3ccc4c(C)cc(=O)oc4c3)o2)c1`, the Potency was 28.2 µM (active).
With `O=C(CSC1=Nc2ccccc2C2=NC(CC(=O)NCc3ccco3)C(=O)N12)NCc1ccco1` (centres undefined), the Potency entry was “inactive”.
`Cc1cc(OCCCN2CCN(Cc3ccccc3)CC2)ccc1[N+](=O)[O-]`: the Potency entry was “inactive”.
As to `C[C@@H]1CN([C@H](C)CO)C(=O)CCCn2nncc2CO[C@@H]1CN(C)S(=O)(=O)c1cccc(C#N)c1`, the Potency result was “inactive”.
For `O=C(NCCCO)/C(=C\C=C\c1ccccc1)NC(=O)c1ccccc1Cl`, the Potency is 28.2 µM (active).
In the case of `COc1ccc(COC[C@H](CC(C)C)N2CCN(C(=O)c3cccc(C(F)(F)F)c3)CCC2=O)cc1`, the Potency entry is “inactive”.
To `CC(C)N=C1CCCC1C(=S)SSC(=S)C1CCCC1=NC(C)C` (centres undefined) belongs “inactive”.
In the case of `CC1(C(=O)Nc2ccccc2Br)CCN1C(=O)CC1CC1` (centres undefined), the Potency entry was “inactive”.
In the case of `Cc1ccccc1NC(=O)c1ccc(COc2ccc3c(C)cc(=O)oc3c2)cc1`, the Potency result was “inactive”.
In the case of `O=C(O)Cc1ccc(NC(=O)Nc2cccc3ccccc23)cc1`, the Potency entry is “inactive”.
To `CC(Oc1ccccc1[N+](=O)[O-])C(=O)N/N=C/c1ccoc1` (centres undefined) belongs “inactive”; to `CCOCCCNC(=O)c1cn(CC(C)C)c(=O)c2c1c1ccccc1n2C`, 39.8 µM (active).
With `Nc1nonc1C(=O)NCCc1ccccc1` the entry was “inactive”.
As to `COc1ccc(-n2nnnc2CNC(=O)c2ccc3ccccc3c2)cc1`, the Potency result is “inactive”.
To `CCC(=O)Nc1ccc(C)cc1-c1nc2ccccc2n(Cc2ccccc2)c1=O` belongs “inactive”.
Take `CC(C)NC(=O)c1nn(-c2ccccc2F)nc1CO`: the Potency entry is “inactive”.
With `COc1ccccc1/C=C/C1=NC(=C\N(C)C)/C(=O)O1` the figure was 25.1 µM (active); with `O=S1(=O)CCN(Cc2ccccc2)CC1`, “inactive”.
Regarding `CC1CN(C(=O)c2cccc(NS(=O)(=O)c3ccc(Br)cc3)c2)CC(C)O1` (centres undefined), the Potency result was “inactive”.
With `CCOC(=O)c1c(NC(=O)c2ccc(Br)o2)sc2c1CCCC2` the figure was 31.6 µM (active).
